Test results: the antibiotic and cytotoxicity screens of Wong et al. (2023)
The campaign covered roughly 39,000 compounds. About 3,300 (8.5%) were called active. This is one part of a sample in which actives are shown more often than they occur.

test system: HepG2; experiment: cytotoxicity call (relative viability < 0.9); details: 10 µM

Compound | cytotoxicity call
CN1CCN(C(=O)C[C@H]2CC[C@@H]3[C@@H](COc4ccc(NC(=O)c5ccc(F)c(F)c5)cc4C(=O)N3C)O2)CC1 | inactive
CC(C)CC#Cc1ccc2c(c1)O[C@H](CN(C)Cc1cncnc1)[C@H](C)CN([C@@H](C)CO)S2(=O)=O | inactive
COc1ccc(C=CC(=O)O)cc1OC | inactive
COc1ccc(NC(=O)Nc2ccc3c(c2)C(=O)N([C@@H](C)CO)C[C@@H](C)[C@@H](CN(C)S(C)(=O)=O)O3)cc1 | inactive
CN(C)CCCN1C(=O)[C@@H]2[C@@H](C1=O)[C@@H]1C=C[C@@H]2C1 | inactive
CC(N)(Cc1cccc(O)c1)C(=O)O (centres undefined) | inactive
CN1CCN(C(=O)C[C@@H]2CC[C@@H]3[C@H](COC[C@@H](O)CN3S(=O)(=O)c3cccc(Cl)c3)O2)CC1 | inactive
C[C@@H]1CCCCO[C@@H](CN(C)CC2CCCCC2)[C@H](C)CN([C@H](C)CO)C(=O)c2cc(NC(=O)C3CCCCC3)ccc2O1 | inactive
C[C@@H]1CN([C@@H](C)CO)C(=O)c2cccc(NC(=O)Nc3ccc(C(F)(F)F)cc3)c2O[C@H]1CN(C)C(=O)Nc1cccc2ccccc12 | active
CCCN(CCC)C(=O)C(CCC(=O)O)NC(=O)c1ccccc1 (centres undefined) | inactive
NS(=O)(=O)c1ccc(Cl)cc1[N+](=O)[O-] | inactive
CC(C)NC(=O)N(C)C[C@@H]1OCCCC[C@H](C)Oc2ccc(NC(=O)Nc3ccc(F)cc3)cc2C(=O)N([C@@H](C)CO)C[C@H]1C | inactive
COc1ccc(S(=O)(=O)N(C)C[C@@H]2Oc3ccc(NC(=O)C4CC4)cc3C(=O)N([C@@H](C)CO)C[C@H]2C)cc1 | inactive
COc1ccc2ccccc2c1-c1c(OC)ccc2ccccc12 | inactive
O=C1C[C@H](N2C(=O)CCC2=O)[C@@H]2CO[C@@H]1O2 | inactive
COc1ncc(NC(=O)C2CC2)c(OC)n1 | inactive
C[C@H]1[C@H](NC(=O)/C(=N\OC(C)(C)C(=O)O)c2csc(N)n2)C(=O)N1S(=O)(=O)O | inactive
CN1CCN(C(=O)C[C@@H]2CC[C@H]3[C@@H](COC[C@@H](O)CN3S(=O)(=O)c3cccc(Cl)c3)O2)CC1 | inactive
C[C@@H]1CN([C@@H](C)CO)C(=O)Cc2cc(NC(=O)Nc3ccc(C(F)(F)F)cc3)ccc2O[C@H]1CN(C)Cc1ccc2c(c1)OCO2 | active
Cc1ccc(S(=O)(=O)Oc2ccc(/N=N/c3ccc(-c4ccc(/N=N/c5c(O)ccc6cc(S(=O)(=O)O)cc(S(=O)(=O)O)c56)c(C)c4)cc3C)cc2)cc1 | inactive
C[C@@H]1CN([C@H](C)CO)C(=O)c2c(c3ccccc3n2C)-c2ccccc2CO[C@H]1CN(C)C(=O)Nc1ccccc1C(F)(F)F | inactive
Cc1ccc(S(=O)(=O)N(C)C[C@H]2Oc3ccc(NS(=O)(=O)c4cccs4)cc3C(=O)N([C@H](C)CO)C[C@H]2C)cc1 | inactive
O=C(CCCCCCC(=O)Nc1ccccc1O)N/N=C/c1cc(Br)c(O)c(Br)c1 | inactive

Compound | cytotoxicity call
Cc1noc(C)c1S(=O)(=O)Nc1ccc2c(c1)C(=O)N([C@H](C)CO)C[C@H](C)[C@H](CN(C)S(=O)(=O)c1ccc(Cl)cc1)O2 | inactive
C[C@H]1CN([C@@H](C)CO)S(=O)(=O)c2ccc(-c3cncnc3)cc2O[C@H]1CN(C)C(=O)NC1CCCC1 | inactive
CC1(C)CC(=O)c2c(C(F)(F)F)nn(-c3ccc(C(N)=O)c(N[C@H]4CC[C@H](OC(=O)CN)CC4)c3)c2C1 | active
C[C@@H]1CCCCO[C@H](CN(C)S(=O)(=O)c2ccccc2)[C@@H](C)CN([C@@H](C)CO)C(=O)c2cc(NC(=O)Nc3ccc(C(F)(F)F)cc3)ccc2O1 | inactive
C[C@H](CO)N1C[C@H](C)[C@H](CN(C)C(=O)NC2CCCCC2)OCCCC[C@H](C)Oc2ccc(NC(=O)CCC(F)(F)F)cc2C1=O | inactive
C[C@H]1CN([C@@H](C)CO)C(=O)c2cc(NC(=O)CCN3CCOCC3)ccc2O[C@@H]1CN(C)C(=O)Nc1ccc(F)cc1 | inactive
C[C@@H]1CN([C@H](C)CO)C(=O)c2cc(NC(=O)Nc3ccc(F)cc3)ccc2O[C@@H](C)CCCCO[C@@H]1CN(C)CC1CCCCC1 | active
C[C@@H]1CN([C@@H](C)CO)C(=O)c2cccc(NC(=O)C3CCCCC3)c2O[C@@H]1CN(C)C(=O)Nc1ccc(C(F)(F)F)cc1 | inactive
C[C@@H]1CCCCO[C@H](CN(C)Cc2ccc(C(=O)O)cc2)[C@@H](C)CN([C@H](C)CO)C(=O)c2cc(NC(=O)Nc3ccc(F)cc3)ccc2O1 | inactive
CNC(=O)[C@@H](c1ccccc1)N1CCc2cc(OC)c(OC)cc2[C@@H]1CCc1ccc(C(F)(F)F)cc1 | inactive
COC1OC2OC3(C)CCC4C(C)CCC(C1C)C24OO3 (centres undefined) | inactive
CN1C(=O)c2cc(NC(=O)C3CCC3)ccc2OC[C@H]2O[C@H](CC(=O)NCCc3ccncc3)CC[C@@H]21 | inactive
C[C@@H]1CN([C@H](C)CO)C(=O)c2cccc(NS(=O)(=O)c3ccc(Cl)cc3)c2O[C@@H]1CN(C)C(=O)Nc1ccc(C(F)(F)F)cc1 | active
C[C@@H]1CN([C@@H](C)CO)C(=O)c2cc(NC(=O)CCCN(C)C)ccc2O[C@@H]1CN(C)S(=O)(=O)c1ccccc1 | inactive
C[C@H]1CCCCO[C@H](CN(C)C(=O)Nc2ccc(C(F)(F)F)cc2)[C@@H](C)CN([C@@H](C)CO)C(=O)c2cc(NC(=O)Nc3cccc4ccccc34)ccc2O1 | inactive
CCS(=O)(=O)N1Cc2nccn2C[C@H](Cn2ncccc2=O)C1 | inactive
COc1ccc(CN(C)C[C@H]2Oc3ccc(NS(=O)(=O)c4c(C)noc4C)cc3CC(=O)N([C@H](C)CO)C[C@H]2C)cc1 | inactive
C[C@H]1CN([C@@H](C)CO)C(=O)c2cccc(NC(=O)Nc3ccc(C(F)(F)F)cc3)c2O[C@@H]1CN(C)C(=O)NC1CCCCC1 | active
N=C(N)c1ccc(OCCCCCOc2ccc(C(=N)N)cc2)cc1.O=S(=O)(O)CCO.O=S(=O)(O)CCO | active
CC(C)CN1C[C@H](C(=O)O)CC1=O | inactive
Cc1ccccc1S(=O)(=O)N1C[C@H](O)COC[C@@H]2O[C@@H](CC(=O)N3CCC(Cc4ccccc4)CC3)CC[C@H]21 | inactive
COc1ccc(S(=O)(=O)Nc2ccc3c(c2)C(=O)N([C@@H](C)CO)C[C@H](C)[C@@H](CN(C)C(=O)Nc2ccc(F)cc2)OCCCC[C@@H](C)O3)cc1 | active
Cc1ccc(S(=O)(=O)N(C)C[C@@H]2Oc3ccc(NC(=O)Nc4ccc(C(F)(F)F)cc4)cc3CC(=O)N([C@H](C)CO)C[C@H]2C)cc1 | inactive

Compound | cytotoxicity call
C[C@@H]1CCCCO[C@@H](CN(C)C(=O)Nc2ccc(C(F)(F)F)cc2)[C@@H](C)CN([C@H](C)CO)C(=O)c2cc(NC(=O)c3ccncc3)ccc2O1 | inactive
COc1ccc(S(=O)(=O)Nc2ccc3c(c2)C(=O)N([C@H](C)CO)C[C@@H](C)[C@H](CN(C)C(=O)NC2CCCCC2)OCCCC[C@@H](C)O3)cc1 | inactive
COc1ccc(NC(=O)N(C)C[C@@H]2Oc3ccc(NC(=O)CCCCCC(=O)Nc4ccccc4N)cc3C(=O)N([C@H](C)CO)C[C@@H]2C)cc1 | active
COc1ccc2c3c(n(c2c1)C)[C@H](CO)N(C[C@]13CN(C1)C(=O)c1ccncc1)C(=O)C1CCCCC1 | inactive
C[C@@H]1CN([C@@H](C)CO)C(=O)c2c(c3ccccc3n2C)-c2ccccc2CO[C@@H]1CN(C)Cc1ccc(O)cc1 | inactive
CCCOc1ccc2nc(NC(=O)OC)[nH]c2c1 | active
C=CCC[C@H](Cc1ccc(F)cc1)C(=O)OC[C@H](Cc1c[nH]c2ccccc12)NC(=O)[C@H](CC=C)CC(=O)N[C@@H](CO)Cc1ccccc1 | inactive
C[C@@H]1CN([C@@H](C)CO)C(=O)CCCn2nncc2CO[C@H]1CN(C)S(=O)(=O)c1ccc(C#N)cc1 | inactive
COc1ccc(CN(C)C[C@@H]2OCCCC[C@@H](C)Oc3ccc(NC(=O)Nc4ccc5c(c4)OCO5)cc3C(=O)N([C@@H](C)CO)C[C@@H]2C)cc1 | active
C[C@@H]1CN([C@@H](C)CO)C(=O)c2cccc(NC(=O)Nc3ccc(F)cc3)c2O[C@H]1CN(C)Cc1ccc(Oc2ccccc2)cc1 | inactive
Cc1cc(=O)oc2cc(O)ccc12 | inactive
CC1(C)C=C(C(=O)N2CCOCC2)C(C)(C)N1 | inactive
C[C@@H]1CN([C@H](C)CO)S(=O)(=O)c2ccc(C#Cc3ccccc3F)cc2O[C@@H]1CN(C)C(=O)Cc1cccnc1 | inactive
CC(C)NC(=O)Nc1ccc2c(c1)C(=O)N([C@H](C)CO)C[C@@H](C)[C@H](CN(C)Cc1ccc(C(F)(F)F)cc1)OCCCC[C@H](C)O2 | active
C[C@H](CO)N1C[C@H](C)[C@@H](CN(C)CC2CC2)Oc2c(NS(=O)(=O)c3ccccc3)cccc2C1=O | inactive
Cc1ccc2nc(-c3ccc(/N=C\c4ccc[nH]4)cc3)sc2c1 | active
C[C@@H]1CN([C@@H](C)CO)C(=O)c2cccc(NC(=O)C3CCCCC3)c2O[C@H]1CN(C)Cc1ccc(Oc2ccccc2)cc1 | inactive
CC(=O)O[C@H](C[C@H](O)[C@@](C)(CCC=C(C)C)O[C@H]1O[C@@H](CO)[C@@H](O)[C@@H](O)[C@@H]1O)/C(C)=C/COC[C@@H](O)[C@@H](O)[C@@H](O)[C@@H](O)CO | inactive
CC(C)N(C)C(=O)c1cccc(NC(=O)c2ccncc2)c1OCCCN(C)Cc1ccc(Oc2ccccc2)cc1 | inactive
COc1ccc(S(=O)(=O)N(C)C[C@H]2Oc3ccc(NS(=O)(=O)c4cccs4)cc3C(=O)N([C@H](C)CO)C[C@@H]2C)cc1 | inactive
C[C@H](CO)N1C[C@H](C)[C@@H](CN(C)Cc2ccc(C(F)(F)F)cc2)Oc2ccc(NC(=O)Nc3ccc(C(F)(F)F)cc3)cc2C1=O | inactive
C[C@H]1CN([C@@H](C)CO)C(=O)c2cc(NC(=O)Cn3cnnn3)ccc2O[C@H]1CN(C)Cc1ccc(Oc2ccccc2)cc1 | inactive
COc1ccc(CN(C)C[C@@H]2Oc3ccc(NS(=O)(=O)c4cn(C)cn4)cc3CC(=O)N([C@@H](C)CO)C[C@@H]2C)cc1 | inactive
